# Y pestis TopoI: Yersinia pestis topoisomerase I inhibitors, primary screen, biochemical, cleavage product accumulation, plate reader, single point | Y. pestis Topo-I cleavage product accumulation | activity, % at 10 µM | 0.064% of 360,000 active; in the data active = activity above about 50%, passing the limit was not always enough
# FBA Mtb inh: Mtb FBA enzyme inhibitors, primary screen, biochemical, fluorescence, strain H37Rv; AID 588726, 2011; 2.3% of 360,000 active; inhibition, % at 1 µM; Fructose-bisphosphate aldolase (Mycobacterium tuberculosis (strain ATCC 25618 / H37Rv)), …; purified M. tuberculosis FBA, fluorescence read-out
# Target sequence (P9WQA3 whole entry, looked up): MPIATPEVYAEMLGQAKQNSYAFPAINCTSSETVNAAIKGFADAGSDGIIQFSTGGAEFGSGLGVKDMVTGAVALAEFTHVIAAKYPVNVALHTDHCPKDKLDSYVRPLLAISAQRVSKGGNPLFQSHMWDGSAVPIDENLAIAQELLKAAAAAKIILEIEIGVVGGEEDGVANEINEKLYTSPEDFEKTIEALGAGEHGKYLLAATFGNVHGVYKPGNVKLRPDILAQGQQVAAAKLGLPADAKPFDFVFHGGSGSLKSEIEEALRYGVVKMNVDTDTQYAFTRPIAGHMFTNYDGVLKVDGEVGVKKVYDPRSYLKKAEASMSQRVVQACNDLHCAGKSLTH
# PrPC surface inh: inhibitors of human cell surface prion protein PrPC, primary screen, cell-based, TR-FRET; Major prion protein (Homo sapiens), P04156; TR-FRET read-out; inhibition, % at 13.8 µM; 0.43% of 370,000 active; in the data active = inhibition above about 24%
# Mtb hypoxia rep: PubChem AID 1159583; M. tuberculosis hypoxia-regulated fluorescent reporter, fluorescence; fluorescence inhibition, % (test concentration not listed); 0.1% of 300,000 active; in the data active = fluorescence inhibition mostly above about 23%, no sharp cut-off; inactive = mostly below about 17%
# PrP UTR inh: inhibition of PrP 5' UTR reporter expression; cell-based PrP 5' UTR mRNA reporter, plate reader; inhibition, % (test concentration not listed); 0.35% of 340,000 active; in the data active = inhibition above about 52%
# GDH-TPI counter-1: GDH-TPI coupling enzyme inhibitors, primary screen, artefact control for M. tuberculosis FBA inhibitor project, biochemical, absorbance, full deck; GDH-TPI coupled enzyme counterscreen, NADH absorbance; inhibition, % at 4.8 µM; 1.2% of 360,000 active; AID 588335, 2011; in the data active = inhibition above about 30%
# Mtb FBA inh conf: M. tuberculosis aldolase blockers, biochemical, fluorescence, strain H37Rv, confirmation; 78% of 5,600 active; shares compounds with FBA Mtb inh; AID 651616, 2012; inhibition, % at 1 µM; purified M. tuberculosis FBA, fluorescence read-out
# GDH-TPI counter-2: GDH-TPI coupling enzyme inhibitors, artefact control for M. tuberculosis FBA inhibitor project, biochemical, fluorescence, high throughput; GDH-TPI coupled enzyme counterscreen; 81% of 5,600 active; AID 652141, 2013; shares compounds with FBA Mtb inh; inhibition, % at 1 µM; in the data active = inhibition above about 10%
# Numbers stand for hits; – = inactive; · = not tested or not shown; + = active, no number. Sampled rows, rich in hits. Any-hit rate of the full collection: about 3.8%. Rule as the data show it, unless noted: active = inhibition above about 27%; inactive = the rest.
SMILES,Y pestis TopoI,FBA Mtb inh,PrPC surface inh,Mtb hypoxia rep,PrP UTR inh,GDH-TPI counter-1,Mtb FBA inh conf,GDH-TPI counter-2
O=C(Cc1ccccc1)NCC(=O)NN=Cc1ccc(C(=O)O)cc1,·,·,·,–,·,·,·,·
CC=CC(=O)N1CC2(CC(c3cccc(NC(=O)CCCCC)c3)=NO2)CC1C(N)=O (stereo unspecified),·,·,·,–,·,·,·,·
Cc1cc(NCc2ccccc2)n2ncc(-c3ccccc3)c2n1,–,28,–,–,–,–,123,123
COc1ccc2oc(C(=O)OCC(=O)N3CCCCC3C)c(C)c2c1 (stereo unspecified),–,63,–,–,–,–,195,169
COC(=O)c1scc2c(=O)cc(C(F)(F)F)[nH]c12,–,29,–,–,–,–,·,+
Cc1ccc(C=NNC(=O)CSc2nc3ccccc3c(=O)n2-c2ccccc2C)s1,·,·,·,–,·,·,·,·
O=c1[nH]nc(-c2cc(-c3ccccc3)nc3ccccc23)o1,–,65,–,·,·,–,122,94
COC(=O)NN=Cc1ccc(-c2cc(Cl)ccc2Cl)o1,·,·,·,–,·,·,·,·
COCCNc1oc(/C=C/c2ccccc2)nc1C#N,–,·,–,–,–,–,·,·
CCOC(=O)CNc1c(-c2ccc(Cl)cc2)nc2cnccn12,–,68,–,·,–,–,56,50
CC(C)OCCCn1c(=NC(=O)c2ccncc2)c(C#N)cc2c(=O)n3ccccc3nc21,–,–,–,–,·,–,·,·
COc1cccc(CNC(=S)Nc2ccc3c(c2)c(=O)n(C)n3Cc2ccccc2)c1,–,56,–,·,·,–,68,44
Cn1cc2ccc(N)cc2n1,–,29,–,–,–,–,68,56
COc1ccc2sc(-c3ccc(N(C)C)cc3)c(C#Cc3cncn3C)c2c1,–,108,–,–,–,–,127,102
COc1ccc(C(=O)Nc2ccccc2C(=O)NC(Cc2ccc(O)cc2)C(=O)NNC(=O)c2ccccc2)cc1 (stereo unspecified),–,–,–,–,–,–,·,·
Cc1cc(OC(=O)c2ccco2)c2c(C)cc(=O)oc2c1,–,–,–,–,–,–,·,·
CCc1ccc(-c2cc(C)no2)cc1S(=O)(=O)Nc1ccc(C)cn1,–,31,–,–,–,–,–,–
COc1cc(C(=O)NCCNc2nc3ccc(C)cc3cc2C#N)cc(OC)c1OC,–,39,–,–,–,–,94,80
COCCN(CCOC)c1cc(C)c(C#N)c2nc3ccccc3n12,–,39,–,·,–,–,43,41
COc1ccc(S(=O)(=O)N2CCN(C(=O)Cc3cccs3)CC2)cc1,–,–,–,–,–,–,·,·
CCCc1cc(=O)oc2cc(C)cc(OCC(=O)O)c12,–,97,–,–,–,–,144,109
COC(=O)Cn1c(=NC(=O)c2cc(OC)cc(OC)c2)sc2cc(OC)ccc21,–,–,–,–,–,–,·,·
Nc1cc(C(=O)OCC(=O)NNC(=O)c2ccccc2)ccc1Cl,–,–,–,–,–,–,·,·
O=C(O)CCC(=O)Nc1nc2nccc(-c3ccccc3)n2n1,–,45.3,–,–,·,–,+,181.4
COc1ccc2c(c1)C1OCCC1C(c1ccco1)N2 (stereo unspecified),–,93,·,–,–,44,96,67
SMILES,Y pestis TopoI,FBA Mtb inh,PrPC surface inh,Mtb hypoxia rep,PrP UTR inh,GDH-TPI counter-1,Mtb FBA inh conf,GDH-TPI counter-2
CC(=O)/C(N=Nc1ccc(C(=O)O)cc1)=C(\C)O,–,–,–,–,–,–,·,·
c1ccc(CCc2cn(CC3CCC(C4CCC(Cn5cc(CCc6ccccc6)nn5)O4)O3)nn2)cc1 (stereo unspecified),·,·,·,–,·,·,·,·
COCCNC(=O)C1(C)Cc2c(-c3ccc4c(c3)OCO4)ccnc2O1 (stereo unspecified),–,96,–,·,·,–,71,51
COc1cc(OC)c(NC(=O)Nc2ccc(OC)c(OC)c2)cc1Cl,–,–,–,–,–,–,·,·
CC(CO)NC(=O)c1ccc2c3n(nc2c1)-c1ccccc1CO3 (stereo unspecified),·,·,·,–,·,·,·,·
COc1cc(OC)c(OC)cc1C=NNC(=O)c1ccc(=O)n(C)c1,·,·,·,–,·,·,·,·

# Assay outcomes from PubChem BioAssay.
